Source: PubChem
NS1 inh = blocks influenza NS1 protein function | 270,000 tested, 0.4% active | Potency, µM (titrated, usually from 46.1 µM); calls by dose curve; note: actives are rising curves; nearly all actives have a fitted effect of over 50% in size
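OD600 was taken as the measure of yeast growth restored by compound in an NS1-expressing S. cerevisiae strain. Cells had been washed out of glucose medium and diluted 1:100 into galactose -URA medium, pH 6.0.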
Cruzain noTriton = blocks cruzain activity in detergent-free assay; P25779; purified cruzain, Z-FR-AMC fluorescence, no detergent; 200,000 tested, 2.3% active; Potency, µM, most hits filed as inhibitors; note: nearly all actives have a fitted effect of over 40% in size
Target sequence (P25779 123-467 limits assumed): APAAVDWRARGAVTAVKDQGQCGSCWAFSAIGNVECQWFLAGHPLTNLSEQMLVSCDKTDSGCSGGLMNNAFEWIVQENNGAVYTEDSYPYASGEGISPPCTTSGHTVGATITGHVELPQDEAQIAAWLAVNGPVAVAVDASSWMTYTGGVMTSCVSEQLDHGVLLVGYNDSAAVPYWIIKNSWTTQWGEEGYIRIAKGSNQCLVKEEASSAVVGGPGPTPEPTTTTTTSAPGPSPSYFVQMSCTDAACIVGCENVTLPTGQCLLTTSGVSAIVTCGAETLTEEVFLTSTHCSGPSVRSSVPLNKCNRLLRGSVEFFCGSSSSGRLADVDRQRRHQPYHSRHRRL
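Purified cruzain at 1.5 nM, pre-incubated 15 min with compound at room temperature in 100 mM sodium acetate pH 5.5, 5 mM DTT, 0.00005% Triton X-100. Reaction started with 2 uM Z-FR-AMC; AMC fluorescence increase over 60 s gives rate.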
Cruzain Triton = blocks cruzain activity in presence of Triton detergent. P25779. purified cruzain, Z-FR-AMC fluorescence, 0.01% Triton. Potency, µM, usual class: inhibitors. 200,000 tested, 0.43% active; note: nearly all actives have a fitted effect of over 40% in size
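Purified cruzain (1.5 nM final) was preincubated with compounds for 15 min at room temperature in 100 mM sodium acetate pH 5.5, 5 mM DTT, 0.01% Triton X-100. Reaction started with 2 uM Z-FR-AMC; AMC fluorescence change over 60 s gave activity.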
Each line names hits and unclear results; the compound was inactive in the other large screens. Shown is part of a subset that was picked to be rich in hits. Unless noted, calls come from the whole dose curve; as a rule, active = well fitted curve in the direction sought with a large enough effect; inconclusive = small, poorly fitted or top-dose-only effect, or another doubt; inactive = no such curve, though single readings can be large; an effect the other way counts as inactive or inconclusive.

O=C(COc1cccc2cccnc12)N/N=C/c1cccn1-c1ccc(F)cc1	none (no result: Cruzain noTriton, Cruzain Triton)
COC(=O)c1ccc(C(=O)OC)c(NC(=O)CSc2ccccn2)c1	none
Cc1ccc(S(=O)(=O)n2nc(OC(=O)c3ccco3)cc2N)cc1	none (no result: Cruzain noTriton, Cruzain Triton)
CCN1CCN(C(=O)C(=O)c2cn(CC(=O)N(CC)CC)c3ccccc23)CC1	none (no result: Cruzain noTriton, Cruzain Triton)
Cc1ccc(NC(=O)C(C)NC(=O)OCc2ccccc2)cc1C (stereo not given)	none (no result: Cruzain noTriton, Cruzain Triton)
Cc1c(Cl)c([N+](=O)[O-])nn1CC(=O)NCC(C)C	none (no result: Cruzain noTriton, Cruzain Triton)
Cc1c(O)nc(SCC(=O)Nc2ccc3c4c(cccc24)CC3)n(-c2ccccc2)c1=O	NS1 inh inconclusive, Cruzain noTriton inconclusive
CN1CCCC(n2nc(Cc3ccc(Cl)cc3)c3ccccc3c2=O)CC1 (stereo not given)	none (no result: NS1 inh)
CCOC(=O)c1cc2c(=O)n3ccccc3nc2n(CC2CCCO2)c1=NC(=O)c1cc(C)cc(C)c1 (stereo not given)	none (no result: NS1 inh)
Cc1cccc2cc(C#N)c(SCC(=O)NCc3cccs3)nc12	Cruzain noTriton 6.3µM
Cc1nc(NC(=O)c2ccco2)sc1-c1csc(Nc2ccc(Cl)cc2)n1	NS1 inh inconclusive, Cruzain noTriton 13µM
Cc1nc(SC(C(N)=O)c2ccccc2)c(C#N)c(C)c1C (stereo not given)	none (no result: Cruzain noTriton, Cruzain Triton)
CCCCNC(=O)c1cc2c(=O)n3cccc(C)c3nc2n(Cc2ccncc2)c1=N	Cruzain noTriton inconclusive, Cruzain Triton 22µM
O=C(N/N=C/C=C\c1ccccc1[N+](=O)[O-])c1cc(-c2ccc3ccccc3c2)n[nH]1	Cruzain noTriton 7.9µM
O=C(COc1ccccc1-c1nc(-c2ccccc2)no1)Nc1ccccc1[N+](=O)[O-]	none (no result: NS1 inh)
Cc1ccc(C)c(NC(=O)/C(C#N)=C/c2cn(CC(=O)NCc3ccco3)c3ccccc23)c1	Cruzain noTriton 7.9µM
COc1cccc(N(C(=O)c2ccco2)c2nc(-c3sc(NC(=O)c4ccco4)nc3C)cs2)c1	Cruzain noTriton inconclusive
Cc1cccc(N2CCN(c3nc4ccc(Cl)cc4n4cnnc34)CC2)c1C	Cruzain noTriton inconclusive
CCNc1oc(-c2cccc3ccccc23)nc1C#N	none
O=C(C1c2ccccc2C(=O)N2CCc3ccccc3C12)N1CCC2(CC1)OCCO2 (stereo not given)	none
CC(C)CC(NC(=O)C1CCC(C)CC1)C(=O)NCCN1CCOCC1 (stereo not given)	none (no result: Cruzain noTriton, Cruzain Triton)
CCCC1=NN2C(=N)/C(=C\c3cc(C)n(-c4cccc(C)c4)c3C)C(=O)N=C2S1	Cruzain noTriton inconclusive
NNc1nc(N)c2c(n1)-c1ccccc1CC21CCCC1	none
Cc1ccc(NC(=O)/C(C#N)=C/c2cn(CC(=O)NCc3ccco3)c3ccccc23)cc1C	none (no result: Cruzain noTriton, Cruzain Triton)
CCOC(=O)c1cc2c(=O)n3ccccc3nc2n(CC2CCCO2)c1=NC(C)=O (stereo not given)	Cruzain noTriton 10µM, Cruzain Triton 32µM
Cc1ccc(N/N=C(/Sc2nnnn2-c2ccccc2)C(=O)c2ccccc2)cc1	NS1 inh inconclusive, Cruzain noTriton 32µM
Cc1ccc(C(=O)CN(C(=O)c2ccc(Cl)cc2)N2C(=O)c3ccccc3C2=O)cc1	Cruzain noTriton inconclusive
CCn1c(=N)c(C(=O)NC)cc2c(=O)n3cccc(C)c3nc21	Cruzain noTriton inconclusive, Cruzain Triton 14µM
O=C(COC(=O)c1cccc(N2C(=O)C3CC=CCC3C2=O)c1)c1ccccc1 (stereo not given)	none (no result: Cruzain noTriton, Cruzain Triton)
CCOC(=O)c1cc2c(=O)n3ccccc3nc2n(Cc2ccc(Cl)cc2)c1=N	none (no result: Cruzain noTriton, Cruzain Triton)
Cc1cc(C)c(C(=O)Cn2nc(C(=O)O)c3ccccc3c2=O)cc1C	none (no result: Cruzain noTriton, Cruzain Triton)
O=C(Nc1ccc(S(=O)(=O)NCc2ccccc2)cc1)Nc1ccc2c(c1)OCO2	Cruzain noTriton inconclusive
CCc1ccc(C(=O)COC(=O)c2cccc(N3C(=O)c4c(C)nc5ccccc5c4C3=O)c2)cc1	Cruzain noTriton 6.3µM
CCOCCCNC(=O)CCSc1ccc(C)cc1	none
COCCNC(=O)c1cc2c(=O)n3cccc(C)c3nc2n(Cc2ccncc2)c1=N	Cruzain noTriton inconclusive, Cruzain Triton inconclusive
NC(=O)CSc1nnc(Cc2csc(Nc3ccc(F)cc3)n2)n1Cc1ccccc1	Cruzain noTriton inconclusive
COc1ccc(-c2cc3nnc(-c4ccccc4)nc3s2)cc1	Cruzain noTriton 3.2µM
O=C(Nc1ncc(Cc2ccc(SC(F)F)cc2)s1)c1ccc(OC(F)F)cc1	Cruzain noTriton 20µM
CCC1=C(OC(=O)N(CC)CC)N2C(=O)OC(=NCCOC)[C@]2(C)[C@H]2C1=CC[C@H]1C(=O)NC(=O)[C@H]12	none (no result: NS1 inh)
Oc1[nH]c(=S)sc1C=C1N=c2ccccc2=N1	none (no result: Cruzain noTriton, Cruzain Triton)
COC(=O)c1c(NC(=O)COC(=O)[C@@H](NS(=O)(=O)c2ccc(C)cc2)C(C)C)sc2c1CCC2	Cruzain noTriton 16µM
O=C(/C(=N\Nc1ccc([N+](=O)[O-])cc1)Sc1nnnn1-c1ccccc1)c1ccccc1	Cruzain noTriton inconclusive
CSc1ccccc1OCc1cc(C(=O)N2CCC(c3ccncc3)CC2)no1	none (no result: Cruzain noTriton, Cruzain Triton)
CCC1CCc2sc(C(=O)N3CCCN(C)CC3)cc2C1 (stereo not given)	none (no result: Cruzain noTriton, Cruzain Triton)
CCOC(=O)c1c(NC(=S)Nc2cc([N+](=O)[O-])ccc2OC)sc2c1CCCCC2	Cruzain noTriton 13µM
CCn1c(=N)c(C(=O)NCc2ccccc2)cc2c(=O)n3cccc(C)c3nc21	none (no result: NS1 inh)
Cc1cccc(-n2c(C)cc(/C=C3/C(=N)N4C(c5ccccc5)=CSC4=NC3=O)c2C)c1	Cruzain noTriton 5µM
CC[C@H](C)[C@H](NC(=O)[C@H](Cc1ccc(O)cc1)NC(=O)[C@@H](N)C(C)C)C(=O)N[C@@H](Cc1cnc[nH]1)C(=O)N1CCC[C@H]1C(=O)N[C@@H](Cc1ccccc1)C(=O)O	Cruzain noTriton 16µM, Cruzain Triton 14µM
Cc1ccccc1OCCn1cc(/C=C(\C#N)C(=O)NCc2ccco2)c2ccccc21	none
Cc1cccc(NS(=O)(=O)c2ccc3[nH]c(=O)[nH]c3c2)c1C	none
O=C(CSc1nc(O)cc(=O)n1-c1ccccc1)Nc1ccc2c3c(cccc13)CC2	NS1 inh inconclusive, Cruzain noTriton inconclusive, Cruzain Triton 25µM
COc1ccccc1Nc1nc(-c2sc(NC(=O)c3ccco3)nc2C)cs1	Cruzain noTriton inconclusive
CCOc1ccc(C2=C(C=C(C#N)C#N)C(c3ccccc3)c3ccccc3O2)cc1 (stereo not given)	Cruzain noTriton 10µM
O=C(NCc1ccco1)c1nc2ccccc2s1	none
O=C(N/N=C/C=C/c1ccccc1[N+](=O)[O-])c1ccncc1	none (no result: Cruzain noTriton, Cruzain Triton)
CCOC(=O)N1CCN(CCC(=O)Nc2cc(C)ccc2OC)CC1	none (no result: Cruzain noTriton, Cruzain Triton)
COc1ccc(Cc2c(C)nn(-c3nc(C)c(C(=O)Nc4cccc(C(C)=O)c4)s3)c2C)cc1	none (no result: NS1 inh)
Oc1[nH]c(=S)sc1/C=C1\C(c2ccccc2)=Nc2ccccc21	Cruzain noTriton 25µM
Cc1cccc2cc(C#N)c(SCC(=O)NNC(=O)Cc3ccccc3)nc12	Cruzain noTriton 25µM
COCCCNC(=S)N1CCN(S(C)(=O)=O)CC1	none
Cc1cccc(NS(=O)(=O)c2ccc3c(c2)Cc2cc(S(=O)(=O)Nc4cccc(C)c4C)ccc2-3)c1C	Cruzain noTriton 4µM
COc1ccc(C(=O)c2sc3nc(-c4ccccc4)ccc3c2N)cc1OC	none
COc1ccc(OC)c2nc3c(cc12)CCC3	none (no result: Cruzain noTriton, Cruzain Triton)
